Measurements: PubChem BioAssay (EPA / NIEHS)
“And” between values parts separate entries of the source, which are not always exact repeats. Equal values may be shown once. The source made the active and inactive calls. How the source made its calls: active means hit-call score of the fitted dose curve at least 0.9, where 1 is the maximum; inactive means score below 0.9.

Read-out: E-selectin (Homo sapiens) (UniProt P16581)
Experiment: BSK_3C_Eselectin: BioMAP Diversity Plus: 3C Assay for Eselectin Biomarker Activity (AID 2283015)
Conditions: primary human endothelial cells (HUVEC); actives raise or lower the signal
Protocol: BSK_3C is a cell-based, multiplexed-readout assay that uses umbilical vein endothelium, a human vascular primary cell, with measurements taken at 24 hours after chemical dosing in a 96-well plate.BSK_3C_Eselectin is an assay component measured in the BSK_3C assay. It measures E-selectin antibody related to regulation of gene expression using ELISA technology.Data from the assay component BSK_3C_Eselectin was analyzed into 1 assay endpoint. This assay endpoint, BSK_3C_Eselectin, was analyzed with bidirectional fitting relative to DMSO as the negative control and baseline of activity. Using a type of binding reporter, gain or loss-of-signal activity can be used to understand changes in the signaling as they relate to the gene SELE. Furthermore, this assay endpoint can be referred to as a primary readout, because this assay has produced multiple assay endpoints where this one serves a signaling function. To generalize the intended target to other relatable targets, this assay endpoint is annotated to the cell adhesion molecules intended target family, where the subfamily is selectins.
The levels of cell surface (or secreted, indicated by the prefix "s") biomarker endpoints were measured by ELISA. Overt cytotoxicity to cells in confluent adherent cultures (all systems other than the BT system) was assessed by measuring total protein levels using sulforhodamine B (SRB) staining in parallel cultures at the time of biomarker measurements, indicated as SRB endpoints. For proliferation assays for adherent cell types, individual cell types are cultured at sub-confluence and relative cell numbers quantified by SRB staining at time points optimized for each system (48 h: 3C and CASM3C systems; 72 h: BT and HDF3CGF systems; 96 h: SAg system). SRB was performed by staining cells with 0.1% SRB after fixation with 10% TCA and reading wells at 560 nm.Viability and proliferation of PBMC (T cells) was quantified by Alamar Blue reduction for the SAg and BT systems. For PBMC viability (referred to as PBMC Cytotoxicity within the assay endpoint names), cells were plated (75,000/well in a 96-well plate) and then chemical samples added for 1 h before addition of activators, SEB and TSST-1 (20 ng/mL final concentration each). Cells were incubated for 90 h. Then, Alamar Blue (20 uL/well) (Invitrogen, Cat DAL1100) was added for 6 h, and the plates were read with a fluorescence microplate reader at 546/580 nm (excitation/emission). For PBMC proliferation, cells were plated and activated as above but incubated for only 16 h prior to addition of Alamar Blue. Plates were read after 6 h.

E-selectin (Homo sapiens), sequence (P16581 whole entry, looked up): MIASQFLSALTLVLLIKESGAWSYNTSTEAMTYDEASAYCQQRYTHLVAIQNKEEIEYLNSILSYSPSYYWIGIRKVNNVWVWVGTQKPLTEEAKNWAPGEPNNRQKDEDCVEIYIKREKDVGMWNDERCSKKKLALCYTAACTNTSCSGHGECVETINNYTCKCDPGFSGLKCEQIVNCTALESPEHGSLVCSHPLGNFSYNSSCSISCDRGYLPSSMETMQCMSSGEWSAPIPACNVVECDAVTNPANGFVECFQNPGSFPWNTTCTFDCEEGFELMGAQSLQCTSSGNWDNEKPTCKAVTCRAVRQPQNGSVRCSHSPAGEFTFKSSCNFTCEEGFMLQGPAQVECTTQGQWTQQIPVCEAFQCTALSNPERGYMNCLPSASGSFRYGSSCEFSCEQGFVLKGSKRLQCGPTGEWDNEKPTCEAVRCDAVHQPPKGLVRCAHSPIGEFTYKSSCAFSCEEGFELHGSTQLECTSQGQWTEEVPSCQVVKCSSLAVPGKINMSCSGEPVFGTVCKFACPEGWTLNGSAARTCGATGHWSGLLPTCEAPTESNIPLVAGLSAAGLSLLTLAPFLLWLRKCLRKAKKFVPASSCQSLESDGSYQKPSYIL

Structure (SMILES)	outcome	AC50
CCOC(=O)CC(=O)C(F)(F)C(F)(F)F	inactive	
C[Si](Cl)(Cl)CCC(F)(F)C(F)(F)C(F)(F)C(F)(F)C(F)(F)C(F)(F)F	inactive	
Cc1ccc(S(=O)(=O)C(I)I)cc1		3.08 µM (active)
C=CC(=O)OCC(F)(F)C(F)(F)C(F)(F)C(F)(F)C(F)(F)C(F)(F)C(F)(F)C(F)F	inactive	
O=C=Nc1cccc2c(N=C=O)cccc12	inactive	
NC(=O)C(F)(F)C(F)(F)C(F)(F)C(F)F	inactive	
FC(F)(F)C(F)(F)C(F)(F)C(F)(F)C(F)(F)C(F)(F)CC[Si](Cl)(Cl)Cl	inactive	
C[C@]12CC[C@H]3C(=CCc4cc(O)ccc43)[C@@H]1CCC2=O	inactive	
CC1=CC2C3C=CC(C3)C2C1C (stereo not given)	inactive	
OCC(F)(F)C(F)(F)C(F)(F)CO	inactive	
COC(F)(C(F)F)C(F)(F)F (stereo not given)	inactive	
O=C(F)C1(F)C(F)(F)C(F)(F)C(F)(F)C(F)(F)C1(F)F	inactive	
O=C1C=CC(=O)N1c1ccc(Cc2ccc(N3C(=O)C=CC3=O)cc2)cc1		8.52 µM (active)
C=CC(=O)OCCC(F)(F)C(F)(F)C(F)(F)C(F)(F)F		33.7 µM (active) and 30 µM (active)
CO[Si](C)(CCC(F)(F)C(F)(F)C(F)(F)C(F)(F)C(F)(F)C(F)(F)F)OC	inactive	
CN(C(=O)C(F)(F)C(F)(F)C(F)(F)F)[Si](C)(C)C	inactive	
NC(=O)C(F)(F)C(F)(F)C(F)(F)C(F)(F)C(N)=O	inactive	
O=S(=O)(O)CCC(F)(F)C(F)(F)C(F)(F)C(F)(F)C(F)(F)C(F)(F)C(F)(F)C(F)(F)F	inactive	
O=C1c2c(O)ccc(Nc3ccc(CCO)cc3)c2C(=O)c2c([N+](=O)[O-])ccc(O)c21		4.35 µM (active)
NC(O)(C(F)(F)F)C(F)(F)F	inactive	

Structure (SMILES)	outcome	AC50
CNS(=O)(=O)C(F)(F)C(F)(F)C(F)(F)C(F)(F)C(F)(F)C(F)(F)C(F)(F)C(F)(F)F	inactive	
O=S(=O)(OCC(F)(F)F)C(F)(F)C(F)(F)C(F)(F)C(F)(F)F	inactive	
Brc1nc2ccccc2s1	inactive	
CC(C)CCCC(C)CCO (stereo not given)		36.8 µM (active)
Cc1cnccn1	inactive	
OCC(F)(F)C(F)(F)C(F)(F)C(F)(F)C(F)(F)C(F)(F)C(F)(F)C(F)(F)CO	inactive	
O=C(O)C(F)(F)C(F)(F)C(F)(F)C(=O)O	inactive	
NC(=O)C(F)(F)C(F)(F)C(F)(F)F	inactive	
OCCCCC(F)(F)C(F)(F)C(F)(F)C(F)(F)F	inactive	
C=C(C)C(=O)OCC(F)(F)C(F)(F)C(F)(F)C(F)F	inactive	
Cc1ccc(O)c(-n2nc3ccccc3n2)c1	inactive	
O=C(c1ccccc1)c1ccc(O)cc1O	inactive	
O=S(=O)(O)CCC(F)(F)C(F)(F)C(F)(F)C(F)(F)F	inactive	
CCN(CC)c1ccc(N=Nc2ccccc2)cc1	inactive	
O=C(Cl)C(F)(F)C(F)(F)C(F)(F)C(F)(F)C(F)(F)C(F)(F)F	inactive	
O=C=NCc1cccc(CN=C=O)c1	inactive	
FC(F)(F)C(F)(F)C(F)(F)CC1CO1 (stereo not given)	inactive	
O=C(O)CCC(F)(F)C(F)(F)C(F)(F)C(F)(F)C(F)(F)C(F)(F)C(F)(F)F	inactive	
CCN(CC)c1ccc(C=O)cc1	inactive	
O=C(O)C(F)(F)OC(F)(F)C(F)(F)OC(F)(F)C(F)(F)OC(F)(F)F	inactive	
